# PubChem BioAssay (NCATS)
# Inconclusive results are not listed. The source made the active and inactive calls. Unless noted, calls follow the shape of the full dose curve.
# Tests used:
# [1] = Primary qHTS for inhibitors of nuclear receptor binding SET domain protein 2 (NSD2) in an isogenic RCH-ACV NSD2 p.E1099K mutant (9B) (AID 1645876; active = well fitted inhibition curve with a large enough effect; also: nearly all actives have a fitted effect of over 70% in size)
# [2] = qHTS drug screen for cell cycle checkpoint inhibitors in PARPi-resistant BRCA-mutant ovarian cancer cell lines. (AID 1963452); conditions: PEO1/OlaR viability, CellTiter-Glo luminescence, 96 h; for Z-AUC: stronger effect = lower value
# Method in brief: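 PEO1, PEO4 and PEO1/OlaR ovarian cancer cells, 600 per well, exposed 96 h at 37C to a dilution series. Viability read by CellTiter-Glo luminescence, normalized to DMSO and empty wells; activity summarized as Z-AUC.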
# Potency is read from the fitted curve at half-maximal effect.
Structure (SMILES),Potency [1],Z-AUC ([2]; PEO1 parental Z-AUC),Z-AUC ([2]; PEO4 Z-AUC),Z-AUC [2],Potency [2]
COC(=O)[C@]12CCC(C)(C)C[C@H]1[C@H]1C(=O)C=C3[C@@]4(C)C=C(C#N)C(=O)C(C)(C)[C@@H]4CC[C@@]3(C)[C@]1(C)CC2,8.33 µM (active),-0.983,-1.45,0.111 (inactive),
CC1(C)CC[C@]2(NC(=O)C(C)(F)F)CC[C@]3(C)[C@H](C(=O)C=C4[C@@]5(C)C=C(C#N)C(=O)C(C)(C)[C@@H]5CC[C@]43C)[C@@H]2C1,9.34 µM (active),-1.7,-2.21,,1.38 µM (active)
